Test results published in PubChem BioAssay (EPA / NIEHS).
Records with an inconclusive call do not appear. Calls of active or inactive are those of the source. The calls were made as follows, unless noted: active = hit-call score of the fitted dose curve at least 0.9, where 1 is the maximum; inconclusive = response in the unintended direction; inactive = score below 0.9.

Columns and labels:
[1] = ATG_TCF_b_cat_CIS: Attagene CIS-FACTORIAL HepG2 Assay for human T-Cell-Factor with beta-catenin (TCF/b-cat) (AID 2282965; active = hit-call score of the fitted dose curve at least 0.9, where 1 is the maximum; inactive = score below 0.9); settings: HepG2 TCF/beta-catenin cis-reporter transcription, actives raise or lower the signal
In short: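 HepG2 cells transiently transfected with multiple cis-promoter-regulated reporter transcription units, so endogenous transcription factor activity is measured. Reporter mRNA read 24 hours after dosing by RT-PCR, fluorescent labelling and capillary electrophoresis; bidirectional fitting against DMSO.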

[2] = ATG_TAL_CIS: Attagene CIS-FACTORIAL HepG2 Assay for human TAL Basal Promoter (AID 2282966; active = hit-call score of the fitted dose curve at least 0.9, where 1 is the maximum; inactive = score below 0.9;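 also: background control endpoint measuring basal TAL promoter reporter mRNA not a specific factor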); settings: HepG2 Attagene cis-factorial TAL promoter reporter; actives raise or lower the signal
In short: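 Fluorescence of labelled reporter cDNA fragments, resolved by capillary electrophoresis, gave the readout. Human HepG2 liver cells carried transiently transfected cis-element reporter units and were treated for 24 hours; activity was fitted bidirectionally against DMSO.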

[3] = ATG_TGFb_CIS: Attagene CIS-FACTORIAL HepG2 Assay for human Transforming Growth Factor (TGF) (AID 2282967; active = hit-call score of the fitted dose curve at least 0.9, where 1 is the maximum; inactive = score below 0.9); settings: HepG2 Attagene CIS TGFb reporter, mRNA transcription; actives raise or lower the signal
In short: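 After a 24-hour incubation with compound, transfected HepG2 cells were lysed for RNA; reporter cDNA was amplified, fluorescently end-labeled and separated by CE. DMSO served as baseline for bidirectional fits.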

[4] = ATG_VDRE_CIS: Attagene CIS-FACTORIAL HepG2 Assay for human Vitamin D Receptor Element (VDRE) (AID 2282968; active = hit-call score of the fitted dose curve at least 0.9, where 1 is the maximum; inactive = score below 0.9); settings: HepG2 VDRE cis-reporter transcription, actives raise or lower the signal
In short: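 HepG2 cells transiently transfected with cis-element reporter units, dosed 24 h; reporter mRNA measured by RT-PCR, 6-FAM labeling, HpaI digestion and capillary electrophoresis. Activity fitted bidirectionally against DMSO baseline.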

[5] = molecular target: Nuclear receptor subfamily 1 group I member 3 (Homo sapiens) (UniProt Q14994); test: ATG_CAR_TRANS: Attagene TRANS-FACTORIAL HepG2 Assay for human Constitutive Androstane Receptor (CAR) (AID 2282969); settings: HepG2 Attagene TRANS-FACTORIAL CAR reporter;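 also: activators raise reporter mRNA above DMSO so AC50 marks induction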
Chain of Nuclear receptor subfamily 1 group I member 3 (Homo sapiens) (Q14994 whole entry, looked up, the tested form may be a part): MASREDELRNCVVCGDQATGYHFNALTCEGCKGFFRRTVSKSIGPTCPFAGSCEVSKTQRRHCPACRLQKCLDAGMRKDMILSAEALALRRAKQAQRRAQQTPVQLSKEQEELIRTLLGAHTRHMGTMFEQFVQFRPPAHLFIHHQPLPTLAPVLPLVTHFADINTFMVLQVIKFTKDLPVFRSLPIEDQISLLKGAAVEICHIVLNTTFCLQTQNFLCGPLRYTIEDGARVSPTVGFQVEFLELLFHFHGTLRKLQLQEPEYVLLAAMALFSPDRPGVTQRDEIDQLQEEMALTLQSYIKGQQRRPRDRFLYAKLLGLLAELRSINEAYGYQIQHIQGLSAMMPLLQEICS
In short: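 HepG2 cells transiently transfected with multiplexed GAL4-UAS reporter units expressing chimeric NR-Gal4 proteins; compound exposure 24 h. Reporter mRNA measured by RT-PCR, 6-FAM labelling, HpaI digestion and capillary electrophoresis; gain-of-signal fitted against DMSO baseline.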

[6] = molecular target: Steroid hormone receptor ERR1 (Homo sapiens) (UniProt P11474); test: ATG_ERRa_TRANS: Attagene TRANS-FACTORIAL HepG2 Assay for human Estrogen-Related Receptor alpha (ERRa) (AID 2282971); settings: HepG2 Attagene TRANS reporter, ERRa transactivation
Chain of Steroid hormone receptor ERR1 (Homo sapiens) (P11474 whole entry, looked up, the tested form may be a part): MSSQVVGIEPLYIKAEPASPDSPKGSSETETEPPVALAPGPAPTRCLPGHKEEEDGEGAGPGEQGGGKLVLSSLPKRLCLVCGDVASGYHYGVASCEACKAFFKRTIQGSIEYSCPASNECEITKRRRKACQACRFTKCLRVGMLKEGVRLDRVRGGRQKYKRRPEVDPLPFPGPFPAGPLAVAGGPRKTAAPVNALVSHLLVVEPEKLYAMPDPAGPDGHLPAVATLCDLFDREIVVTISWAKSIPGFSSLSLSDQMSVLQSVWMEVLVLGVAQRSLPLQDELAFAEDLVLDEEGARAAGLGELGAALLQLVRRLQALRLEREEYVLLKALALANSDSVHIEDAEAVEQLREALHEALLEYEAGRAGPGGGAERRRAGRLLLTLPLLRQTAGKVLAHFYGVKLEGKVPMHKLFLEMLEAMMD
In short: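 Reporter transcript induction was quantified by RT-PCR and capillary electrophoresis of FAM-labelled, HpaI-cut products after 24 h treatment of HepG2 cells carrying transiently transfected GAL4-UAS reporter units and an exogenous ERRa-Gal4 fusion; activity scored as increase over DMSO.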

[7] = molecular target: X-box-binding protein 1 (Homo sapiens) (UniProt P17861); test: ATG_Xbp1_CIS: Attagene CIS-FACTORIAL HepG2 Assay for human X-box Binding Protein 1 (XBP1) (AID 2282972; active = hit-call score of the fitted dose curve at least 0.9, where 1 is the maximum; inactive = score below 0.9); settings: HepG2 XBP1 cis-element reporter, Attagene multiplex; actives raise or lower the signal
Chain of X-box-binding protein 1 (Homo sapiens) (P17861 whole entry, looked up): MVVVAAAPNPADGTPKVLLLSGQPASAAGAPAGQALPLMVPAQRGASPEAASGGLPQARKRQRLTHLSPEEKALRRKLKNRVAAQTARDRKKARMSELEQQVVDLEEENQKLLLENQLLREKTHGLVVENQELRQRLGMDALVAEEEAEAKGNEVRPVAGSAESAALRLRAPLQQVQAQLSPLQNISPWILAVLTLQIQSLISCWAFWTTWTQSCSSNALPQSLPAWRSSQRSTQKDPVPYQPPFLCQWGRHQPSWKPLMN
In short: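 After a 24-hour chemical exposure of HepG2 cells carrying cis-regulated reporters, reporter mRNA levels are assessed. Quantification uses RT-PCR, 6-FAM labelling and capillary electrophoresis. Gain- or loss-of-signal is fitted against DMSO.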

[8] = ATG_Hpa5_TRANS: Attagene TRANS-FACTORIAL HepG2 Assay for human GAL4-Hpa5 Hepatocyte Transcription Factor Basal Promoter (AID 2282975); settings: HepG2 Attagene GAL4-Hpa5 transcription reporter;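 also: hits are increases in reporter mRNA over DMSO baseline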
In short: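 Basal-promoter GAL4 background control within the HepG2 trans-factorial panel of transiently transfected reporter units. Reporter mRNA is measured 24 h after dosing by RT-PCR and capillary electrophoresis, fitted for gain of signal versus DMSO.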

[9] = ATG_GAL4_TRANS: Attagene TRANS-FACTORIAL HepG2 Assay for GAL4 (Internal Marker) (AID 2282976); settings: HepG2 Attagene TRANS GAL4 internal marker reporter
In short: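 First, HepG2 cells were transfected with reporter units under GAL4-UAS control. Next, they were treated with chemical for 24 h. Finally, RNA was reverse-transcribed, PCR-amplified, FAM-labelled and resolved by capillary electrophoresis, with induction scored against DMSO.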

[10] = molecular target: Estrogen-related receptor gamma (Homo sapiens) (UniProt P62508); test: ATG_ERRg_TRANS: Attagene TRANS-FACTORIAL HepG2 Assay for human Estrogen-Related Receptor gamma (ERRg) (AID 2282977); settings: HepG2 Attagene TRANS reporter, ERRg transactivation;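 also: hits increase reporter signal over DMSO so potencies reflect activators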
Chain of Estrogen-related receptor gamma (Homo sapiens) (P62508 whole entry, looked up, the tested form may be a part): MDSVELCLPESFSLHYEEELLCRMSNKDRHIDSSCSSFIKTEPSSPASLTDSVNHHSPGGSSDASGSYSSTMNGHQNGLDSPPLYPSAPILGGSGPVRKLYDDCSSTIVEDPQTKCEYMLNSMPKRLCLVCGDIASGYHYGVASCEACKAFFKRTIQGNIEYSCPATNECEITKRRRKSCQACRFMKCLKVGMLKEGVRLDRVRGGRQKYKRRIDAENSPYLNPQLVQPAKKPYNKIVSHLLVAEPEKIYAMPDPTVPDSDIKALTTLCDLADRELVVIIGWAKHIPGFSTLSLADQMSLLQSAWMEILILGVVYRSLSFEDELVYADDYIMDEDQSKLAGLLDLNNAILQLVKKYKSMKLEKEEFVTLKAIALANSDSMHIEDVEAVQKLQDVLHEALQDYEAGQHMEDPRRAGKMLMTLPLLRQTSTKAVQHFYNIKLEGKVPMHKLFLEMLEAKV
In short: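 Transient HepG2 transfectants, 24 h compound exposure, GAL4-UAS reporter mRNA by RT-PCR/6-FAM labelling/capillary electrophoresis; positive direction vs DMSO.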

[11] = molecular target: Glucocorticoid receptor (Homo sapiens) (UniProt P04150); test: ATG_GR_TRANS: Attagene TRANS-FACTORIAL HepG2 Assay for human Glucocorticoid Receptor (GR) (AID 2282978); settings: HepG2 Attagene TRANS GR reporter, mRNA transcription;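 also: activators score as hits since higher reporter transcript over DMSO is fitted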
Chain of Glucocorticoid receptor (Homo sapiens) (P04150 whole entry, looked up, the tested form may be a part): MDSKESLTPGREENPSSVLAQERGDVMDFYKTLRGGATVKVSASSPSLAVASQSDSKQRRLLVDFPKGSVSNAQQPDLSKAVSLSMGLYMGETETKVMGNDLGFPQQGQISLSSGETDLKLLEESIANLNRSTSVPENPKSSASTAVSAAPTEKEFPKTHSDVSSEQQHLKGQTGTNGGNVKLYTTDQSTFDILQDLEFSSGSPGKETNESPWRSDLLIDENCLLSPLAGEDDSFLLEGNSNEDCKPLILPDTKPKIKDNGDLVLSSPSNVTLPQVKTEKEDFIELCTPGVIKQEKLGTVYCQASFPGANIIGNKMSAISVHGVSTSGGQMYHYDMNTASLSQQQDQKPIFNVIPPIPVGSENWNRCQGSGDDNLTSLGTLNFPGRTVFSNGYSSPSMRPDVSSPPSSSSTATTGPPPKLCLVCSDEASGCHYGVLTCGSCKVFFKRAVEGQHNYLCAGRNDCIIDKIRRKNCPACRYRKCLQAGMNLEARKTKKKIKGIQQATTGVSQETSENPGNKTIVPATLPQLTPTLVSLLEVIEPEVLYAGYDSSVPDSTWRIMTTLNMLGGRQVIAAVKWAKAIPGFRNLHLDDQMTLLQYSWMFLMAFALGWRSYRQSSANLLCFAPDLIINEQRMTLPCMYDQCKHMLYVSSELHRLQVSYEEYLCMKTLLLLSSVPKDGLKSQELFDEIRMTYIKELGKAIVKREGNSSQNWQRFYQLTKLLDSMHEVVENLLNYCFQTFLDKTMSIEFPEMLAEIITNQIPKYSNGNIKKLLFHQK
In short: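 Transiently transfected HepG2 cells express chimeric NR-GAL4 proteins acting on GAL4-UAS reporter units. Compounds are applied for 24 h. mRNA induction over DMSO is measured by capillary electrophoresis.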

[12] = molecular target: Bile acid receptor (Homo sapiens) (UniProt Q96RI1); test: ATG_FXR_TRANS: Attagene TRANS-FACTORIAL HepG2 Assay for Farnesoid X Receptor (FXR) (AID 2282979); settings: HepG2 Attagene TRANS FXR-GAL4 reporter transcription;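 also: hits raise reporter mRNA above DMSO so AC50 marks FXR activation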
Chain of Bile acid receptor (Homo sapiens) (Q96RI1 whole entry, looked up, the tested form may be a part): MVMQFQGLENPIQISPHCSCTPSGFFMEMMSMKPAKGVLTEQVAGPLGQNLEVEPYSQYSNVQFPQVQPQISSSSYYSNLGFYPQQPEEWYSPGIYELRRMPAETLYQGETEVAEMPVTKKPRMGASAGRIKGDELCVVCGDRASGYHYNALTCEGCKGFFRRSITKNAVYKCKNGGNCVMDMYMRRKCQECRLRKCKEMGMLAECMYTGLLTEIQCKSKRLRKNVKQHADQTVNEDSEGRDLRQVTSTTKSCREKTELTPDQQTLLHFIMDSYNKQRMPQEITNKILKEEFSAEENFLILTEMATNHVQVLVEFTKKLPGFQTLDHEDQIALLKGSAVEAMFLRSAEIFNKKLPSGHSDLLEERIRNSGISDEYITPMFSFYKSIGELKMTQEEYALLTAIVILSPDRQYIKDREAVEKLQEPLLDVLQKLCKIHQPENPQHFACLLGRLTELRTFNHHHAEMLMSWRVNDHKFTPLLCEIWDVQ
In short: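 Transient transfection of HepG2 with multiplexed GAL4-UAS reporter units; exogenous FXR-GAL4 chimera. Dose 24 h → TriZol RNA → oligo(dT) RT → PCR, 6-FAM primer extension, HpaI cut → CE. Gain vs DMSO.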

[13] = molecular target: Oxysterols receptor LXR-alpha (Homo sapiens) (UniProt Q13133); test: ATG_LXRa_TRANS: Attagene TRANS-FACTORIAL HepG2 Assay for human Liver X Receptor alpha (LXRa) (AID 2282980); settings: HepG2 Attagene TRANS reporter, LXRa transactivation
Chain of Oxysterols receptor LXR-alpha (Homo sapiens) (Q13133 whole entry, looked up, the tested form may be a part): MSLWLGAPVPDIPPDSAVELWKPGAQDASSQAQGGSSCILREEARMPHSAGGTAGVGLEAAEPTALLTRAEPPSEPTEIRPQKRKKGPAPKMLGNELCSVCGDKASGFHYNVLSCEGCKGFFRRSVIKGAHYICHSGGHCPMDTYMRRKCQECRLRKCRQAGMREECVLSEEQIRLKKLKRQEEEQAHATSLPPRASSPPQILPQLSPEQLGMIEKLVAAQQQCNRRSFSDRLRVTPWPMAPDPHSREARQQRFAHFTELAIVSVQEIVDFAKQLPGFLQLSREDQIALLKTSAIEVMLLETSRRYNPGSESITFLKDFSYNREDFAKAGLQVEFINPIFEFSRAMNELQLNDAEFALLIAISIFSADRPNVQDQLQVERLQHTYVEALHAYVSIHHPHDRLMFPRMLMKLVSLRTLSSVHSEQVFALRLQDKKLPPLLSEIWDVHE
In short: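 Transfect HepG2 with GAL4-UAS multiplex reporter constructs (TRANS format, chimeric receptor-GAL4); treat 24 h; extract RNA, reverse-transcribe, PCR-amplify, FAM-label, HpaI-digest; resolve fragments by capillary electrophoresis. Upward response vs DMSO.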

[14] = molecular target: Oxysterols receptor LXR-beta (Homo sapiens) (UniProt P55055); test: ATG_LXRb_TRANS: Attagene TRANS-FACTORIAL HepG2 Assay for human Liver X Receptor beta (LXRb) (AID 2282981); settings: HepG2 Attagene TRANS GAL4-LXRb reporter, mRNA
Chain of Oxysterols receptor LXR-beta (Homo sapiens) (P55055 whole entry, looked up, the tested form may be a part): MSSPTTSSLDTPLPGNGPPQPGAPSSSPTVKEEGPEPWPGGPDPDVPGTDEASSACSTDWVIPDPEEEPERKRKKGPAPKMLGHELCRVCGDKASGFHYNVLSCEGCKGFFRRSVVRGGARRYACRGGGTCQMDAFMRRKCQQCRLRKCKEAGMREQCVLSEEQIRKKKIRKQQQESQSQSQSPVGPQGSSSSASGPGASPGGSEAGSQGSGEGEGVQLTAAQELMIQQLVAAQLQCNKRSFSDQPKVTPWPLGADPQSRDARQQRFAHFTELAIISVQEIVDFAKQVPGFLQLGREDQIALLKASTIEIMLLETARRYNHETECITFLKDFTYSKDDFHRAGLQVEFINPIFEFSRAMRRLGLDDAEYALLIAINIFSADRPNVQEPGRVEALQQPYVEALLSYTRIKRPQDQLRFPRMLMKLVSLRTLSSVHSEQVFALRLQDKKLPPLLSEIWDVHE
In short: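 HepG2 cells transiently transfected with multiple reporter transcription units carrying chimeric NR-Gal4 proteins acting on GAL4-UAS reporters; compound exposure 24 h. Reporter mRNA quantified by RT-PCR, 6-FAM labelling, HpaI digestion and capillary electrophoresis; gain of signal versus DMSO.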

[15] = ATG_M_06_TRANS: Attagene TRANS-FACTORIAL HepG2 Assay for M06 Transcription Factor (Internal Marker) (AID 2282983); settings: HepG2 Attagene TRANS M06 internal marker reporter;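 also: reporter transcript level by RT-PCR then capillary electrophoresis fluorescence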
In short: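 Transfect HepG2 with MRTUs → dose compounds 24 h → isolate RNA, oligo(dT) RT → PCR with reporter primers → 6-FAM primer extension → HpaI digest → CE fragment analysis. Positive direction vs DMSO.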

[16] = ATG_M_32_TRANS: Attagene TRANS-FACTORIAL HepG2 Assay for M32 Transcription Factor (Internal Marker) (AID 2282984); settings: HepG2 Attagene TRANS M32 internal marker reporter
In short: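 HepG2 cells transiently transfected with multiple GAL4-UAS reporter transcription units, dosed for 24 hours; reporter mRNA quantified by RT-PCR, 6-FAM primer extension, HpaI digestion and capillary electrophoresis. Gain-of-signal fitted versus DMSO baseline; internal background-control marker.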

[17] = ATG_M_19_TRANS: Attagene TRANS-FACTORIAL HepG2 Assay for M19 Transcription Factor (Internal Marker) (AID 2282974); settings: HepG2 Attagene TRANS-FACTORIAL M19 internal marker reporter
In short: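 Multiplexed TRANS format: HepG2 liver cells bearing transient GAL4-UAS reporter units, chemical treatment 24 h, reporter transcripts quantified by RT-PCR plus capillary electrophoresis. DMSO defines baseline.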

[18] = molecular target: Androgen receptor (Homo sapiens) (UniProt P10275); test: ATG_AR_TRANS: Attagene TRANS-FACTORIAL HepG2 Assay for human Androgen Receptor (AR) (AID 2282973); settings: HepG2 Attagene TRANS-FACTORIAL AR reporter transcription
Chain of Androgen receptor (Homo sapiens) (P10275 whole entry, looked up, the tested form may be a part): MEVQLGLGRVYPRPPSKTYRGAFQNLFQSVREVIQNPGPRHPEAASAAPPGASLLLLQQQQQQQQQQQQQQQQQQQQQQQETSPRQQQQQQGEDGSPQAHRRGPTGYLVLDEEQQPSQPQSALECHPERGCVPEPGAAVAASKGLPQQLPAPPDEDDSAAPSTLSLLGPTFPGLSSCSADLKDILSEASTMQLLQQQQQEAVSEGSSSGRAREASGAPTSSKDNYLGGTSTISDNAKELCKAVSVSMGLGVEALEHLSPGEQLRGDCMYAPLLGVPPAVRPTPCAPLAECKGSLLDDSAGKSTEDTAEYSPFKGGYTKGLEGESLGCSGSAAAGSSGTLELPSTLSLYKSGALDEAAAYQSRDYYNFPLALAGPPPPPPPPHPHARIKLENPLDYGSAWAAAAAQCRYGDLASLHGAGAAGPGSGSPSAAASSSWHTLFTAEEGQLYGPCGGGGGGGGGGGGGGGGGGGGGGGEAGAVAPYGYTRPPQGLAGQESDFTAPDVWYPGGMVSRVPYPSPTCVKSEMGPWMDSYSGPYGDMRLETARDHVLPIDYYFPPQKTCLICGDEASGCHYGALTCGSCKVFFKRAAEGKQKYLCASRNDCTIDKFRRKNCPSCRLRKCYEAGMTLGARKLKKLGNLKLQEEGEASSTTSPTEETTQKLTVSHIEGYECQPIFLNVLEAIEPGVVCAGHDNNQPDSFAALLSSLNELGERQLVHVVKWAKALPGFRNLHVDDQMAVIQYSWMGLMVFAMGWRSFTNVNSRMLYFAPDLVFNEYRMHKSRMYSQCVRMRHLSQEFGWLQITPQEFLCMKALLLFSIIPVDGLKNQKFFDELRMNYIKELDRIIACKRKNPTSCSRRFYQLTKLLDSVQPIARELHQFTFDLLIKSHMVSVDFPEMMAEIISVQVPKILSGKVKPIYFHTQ
In short: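 Steps: transfect HepG2 with multiple GAL4-UAS reporter transcription units (TRANS format, exogenous NR-Gal4 protein); dose 24 h; isolate RNA, reverse-transcribe, PCR-amplify, FAM-label, HpaI-digest; resolve by capillary electrophoresis. Positive direction vs DMSO.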

Measured: AC50

COC(=O)N(OC)c1ccccc1COc1ccn(-c2ccc(Cl)cc2)n1
inactive: [1] | [2] | [3] | [5] | [6] | [7] | [8] | [9] | [10] | [11] | [12] | [13] | [14] | [15] | [16]
active: [4] 1350 nM

COP(N)(=O)SC (centres undefined)
inactive: [1] | [2] | [3] | [4] | [5] | [7] | [17] | [8] | [13] | [15] | [16]

COc1nc(C)nc(NC(=O)NS(=O)(=O)c2ccccc2Cl)n1
inactive: [1] | [2] | [3] | [4] | [5] | [7] | [17] | [10] | [15] | [16]

N#CC(CCc1ccc(Cl)cc1)(Cn1cncn1)c1ccccc1 (centres undefined)
inactive: [1] | [2] | [3] | [4] | [6] | [7] | [18] | [17] | [8] | [10] | [11] | [12] | [14] | [16]

CC(Oc1ccc(Cl)cc1Cl)C(=O)O (centres undefined)
inactive: [1] | [2] | [3] | [4] | [7] | [17] | [8] | [11]
